# HPGD block = HPGD (human) dehydrogenase inhibition; purified HPGD, NADH fluorescence kinetic, PGE2 substrate; Potency, µM, for the others: at the top dose activity change, negative = inhibition, most hits filed as inhibitors; 150,000 compounds, 4.3% hits; active = well fitted inhibition curve with a large enough effect, not every such curve was filed as active; inconclusive = small, poorly fitted or top-dose-only effect, or another doubt; inactive = no such curve, though single readings can be large or run the other way
# Target sequence (P15428 whole entry, looked up): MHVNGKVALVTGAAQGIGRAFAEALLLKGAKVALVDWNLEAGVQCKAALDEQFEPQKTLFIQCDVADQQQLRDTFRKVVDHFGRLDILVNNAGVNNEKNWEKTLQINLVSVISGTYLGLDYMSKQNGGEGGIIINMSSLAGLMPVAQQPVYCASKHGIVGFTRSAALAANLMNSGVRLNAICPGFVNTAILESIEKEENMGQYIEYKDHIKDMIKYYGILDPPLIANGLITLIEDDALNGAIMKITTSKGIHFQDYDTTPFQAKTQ
#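 NADH formation kinetics: reaction with 30 uM PGE2 and 1 mM NAD+ (final), 20 nM enzyme, Tris-HCl pH 8 with Tween 20, after 15 min compound preincubation at room temperature. Fluorescence change, last versus first of five reads.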
# ALDH1A1 inh = blocks purified human ALDH1A1 activity | P00352 | Purified ALDH1A1, NADH fluorescence, propionaldehyde substrate | Potency, µM (top dose mostly 75.3 µM), inactives show at the highest dose activity, negative = inhibition, usual class: inhibitors | 220,000 compounds, 7.3% hits; active = well fitted inhibition curve with a large enough effect, not every such curve was filed as active; inconclusive = small, poorly fitted or top-dose-only effect, or another doubt; inactive = no such curve, though single readings can be large or run the other way;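 also: plate controls were no enzyme wells and a reference inhibitor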
# Target sequence (P00352 whole entry, looked up): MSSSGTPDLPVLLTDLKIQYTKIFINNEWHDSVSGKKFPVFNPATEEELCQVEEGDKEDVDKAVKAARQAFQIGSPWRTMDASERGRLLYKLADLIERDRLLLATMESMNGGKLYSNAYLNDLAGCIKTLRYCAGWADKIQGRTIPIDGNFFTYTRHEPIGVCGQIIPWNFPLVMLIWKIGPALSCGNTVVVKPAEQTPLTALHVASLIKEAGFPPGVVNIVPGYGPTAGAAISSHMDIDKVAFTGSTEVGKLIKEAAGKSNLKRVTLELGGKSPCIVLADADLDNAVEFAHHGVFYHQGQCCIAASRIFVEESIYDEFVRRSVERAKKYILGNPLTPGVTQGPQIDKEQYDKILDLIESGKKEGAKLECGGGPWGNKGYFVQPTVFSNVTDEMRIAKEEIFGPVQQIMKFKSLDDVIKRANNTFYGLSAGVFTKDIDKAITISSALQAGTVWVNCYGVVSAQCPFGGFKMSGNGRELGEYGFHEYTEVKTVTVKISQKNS
# IMPase Li cell = membrane-permeable IMPase blocker, potentiated with lithium. 210,000 compounds, 0.35% hits. CHO-M1 cells, IP1 TR-FRET (IP-One), carbachol + lithium. Potency, µM (top dose mostly 59.4 µM), for inactives: at the highest dose activity, negative = IMPase inhibition, hits mostly inhibitors. AID 1457;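 also: IP1 builds up when IMPase is blocked and the TR-FRET signal falls; plate controls were basal vehicle for no effect and high inhibitor control for full effect; nearly all actives have a fitted effect of over 50% in size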
#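 CHO cells stably expressing M1 receptor (2000/well) were cultured 16–30 h, then exposed to compounds with a small lithium addition for 30 min at 37C. IP1 was measured by TR-FRET competition; AC50 from Hill fits.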
# KinaseGlo FLuc = Kinase-Glo luciferase inhibition (counter-screen) | Q27757 | 200,000 compounds, 0.28% hits | AID 1379 | Potency, µM (doses to about 38.3 µM), for the others: top-dose activity change, negative = inhibition, hits mostly inhibitors | Kinase-Glo luciferase, ATP luminescence, 8 min; also: nearly all actives have a fitted effect of over 60% in size
#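 Inhibition of Kinase-Glo luciferase light generation was assessed at 10 uM ATP in pH 7.2 imidazole buffer, with luminescence measured after eight minutes at ambient temperature.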
# LMNA splice mod = changes lamin A minigene splicing in HeLa cells | AID 1487 | 200,000 compounds, 0.01% hits | Potency, µM (top dose mostly 46.1 µM), for inactives: at the top dose ratio change, negative = inhibition, usual class: inhibitors | HeLa LMNA splicing GFP/RFP minigene ratio, 48 h; active = well fitted inhibition curve with a large enough effect in the signal ratio, with a control signal flat, not every such curve was filed as active; inconclusive = small, poorly fitted or top-dose-only effect, or effect the other way, or a change in a side signal; the % refers to the signal ratio
#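 S3 HeLa stable clones carrying a lamin A-EGFP splicing minigene plus DsRed2 were seeded at 600 cells/well in Opti-MEM with 2% FBS, pin-dosed and incubated 48 h at 37°C. Acumen cytometry (488 nm) gave the GFP/RFP total-intensity ratio.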
# An asterisk follows results filed as active; ? = inconclusive; · = not tested or not shown; [ ] = dose if it differs, or a comment. Shown are actives, neighbours in structure and some others; about 9% of the full set was active somewhere. Unless noted, calls follow the shape of the dose curve; as a rule, active = well fitted curve in the direction sought with a large enough effect; inconclusive = small, poorly fitted or top-dose-only effect, or another doubt; inactive = no such curve, though single readings can be large; an effect the other way counts as inactive or inconclusive. Unless noted, % is scaled to controls: 0 for no effect and ±100 for the full control effect; potency is read from the fitted curve at half-maximal effect.
SMILES,HPGD block,ALDH1A1 inh,IMPase Li cell,KinaseGlo FLuc,LMNA splice mod
Cn1ccnc1SCC(=O)Nc1ccc2c(c1)OCO2,·,14µM*,-11%,-5%,-9%[46 µM]
c1ccc2c(c1)OCC(c1csc3ncnc(N4CCCCC4)c13)O2 (stereo not drawn),-14%,-6%,15%,-3%,-5%
Cc1cc(C)c(S(=O)(=O)NC(CC(=O)O)c2cccc([N+](=O)[O-])c2)c(C)c1 (stereo not drawn),·,-3%,-3%,0%,12%[9.22 µM]
CC(=O)N1CCN(CC(=O)Nc2ccccc2Sc2ccc(Cl)cc2)CC1,7%,?,27%,4%,?
CN(C)/C=C(\C#N)C(=O)c1cccc(Oc2ccc(Br)cc2)c1,-19%,-1%,-6%[38.3 µM],0%,15%
COc1ccc(N2C(=O)C3CCCN3C2c2ccc(C)cc2)cc1 (stereo not drawn),0%,20µM*,-5%[38.3 µM],0%,-1%
CCOC(=O)c1c(C)n(C)c2ccc(O)c(CN3CCN(C)CC3)c12,-8%,18µM*,18%[38.3 µM],-1%,-5%
O=C(N/N=C\c1ccco1)Nc1cccc(Cl)c1,-29%,28µM*,9%,0%,-7%
CC(=O)OC1CCC2(C)C(=CC=C3C2CCC2(C)C3CCC2C(C)/C=C/C(C)C(C)C)C1(C)C (stereo not drawn),-10%,7%,7%,-6%,·
O=C(c1sc2ccccc2c1Cl)N1CCN(c2ncccn2)CC1,-11%,13µM*,-1%,5%,?
Fc1ccc(C2=NNC(=NCc3ccccc3)SC2)cc1F,·,?,-7%,0%,·
CC(C)c1ccc(-n2cnn(-c3ncccc3[N+](=O)[O-])c2=O)cc1,·,14µM*,4%,-7%,·
O=C(NCCCCCNC(=O)c1ccco1)c1ccco1,-14%,28µM*,25%[38.3 µM],1%,5%
COc1ccc(NC(=O)CC2Nc3cc(C)c(C)cc3NC2=O)c([N+](=O)[O-])c1 (stereo not drawn),·,5%,4%,-2%,·
C[C@H]1Cc2c(COc3ccccc3)nc3c(c2CO1)CN(S(=O)(=O)c1ccc(C#N)cc1)CC3,-2%,6%[13.5 µM],8%,-6%[7.66 µM],16%[9.22 µM]
CCN[C@@H]1CN(CCCOC)S(=O)(=O)c2sc(S(N)(=O)=O)cc21,1%,-8%[20.9 µM],5%,-1%[17.1 µM],?
COCCCNC(=O)CSc1nc2ccccc2c(=O)n1Cc1ccco1,·,·,·,·,3%[46 µM]
O=C(CN1CCN(c2ccc(F)cc2)CC1)Nc1nnc(-c2ccccc2)s1,-8%,28µM*,11µM*,0%,-2%
Cc1csc(SCC(=O)NCc2cccc(Cl)c2)n1,·,?,11%,-1%,-5%[46 µM]
C/C(=C\c1ccc(C)o1)C(=O)c1c(C)cc(C)[nH]c1=O,·,?,6%,3%,17%[9.22 µM]
Nc1nnc(SCC(=O)c2ccc3ccccc3c2)s1,22µM*,8.9µM*,30%[38.3 µM],-2%,5%
Cc1cc(C)cc(NC(=S)NCc2cccs2)c1,14µM*,-3%,5%,0%,4%
Cc1cc(C)n(CCNc2nc3nonc3nc2N2CCCCC2)n1,·,-5%,-5%,8%,·
COC(=O)CN1C(=S)N(c2ccc(OC)cc2)C(=O)C1CC(=O)Nc1ccc(F)cc1 (stereo not drawn),·,?,11%,0%,10%[46 µM]
COc1ccccc1NS(=O)(=O)c1cc(NC(=O)c2cc[n+]([O-])cc2)ccc1N1CCCC1,·,7.9µM*,4%,4%,-10%[46 µM]
SMILES,HPGD block,ALDH1A1 inh,IMPase Li cell,KinaseGlo FLuc,LMNA splice mod
O=C1NC(=S)S/C1=C1\Sc2ccccc2N1CCCS(=O)(=O)O,25µM*,25µM*,35%[38.3 µM],1%,9%
CC(=O)Nc1ccc(NC(=O)COC(=O)Cc2c[nH]c3ccccc23)cc1,-7%,14µM*,-3%,-2%,-3%
CCOc1cc(/C=C2\C(=O)N(c3cccc(C(F)(F)F)c3)C(=O)c3ccccc32)ccc1O,?,?,8%,-2%,-1%
CCOC(=O)N1CCN(S(=O)(=O)c2ccc(Br)s2)CC1,-1%,1%,-2%[38.3 µM],0%,-7%
Cn1c(-c2ccc(F)cc2)cnc1NCc1cc2c(cc1[N+](=O)[O-])OCO2,-17%,3%,-9%,2%,-7%
Cc1ccc(C)c(N2CCN(c3ncnc4c3cnn4-c3ccccc3)CC2)c1,?,?,8%[38.3 µM],1%,0%
CCCCc1ncc(CN2CCC(CC3CCCCO3)(C(=O)OCC)CC2)[nH]1 (stereo not drawn),·,-2%,14%,0%,·
CC1=C(C(=O)N2CCOCC2)C(c2ccc(C)cc2)NC(=S)N1 (stereo not drawn),·,18µM*,·,·,-10%
Cc1nn(C(=O)c2cccnc2)c(C)c1Sc1ccc(Br)cc1,14µM*,-5%,21%[38.3 µM],0%,11%
CCS(=O)CCSc1nc2ccccc2s1 (stereo not drawn),16µM*,?,-8%[38.3 µM],-1%,5%
C[C@H]1Cc2c(-c3ccccc3)nc3c(c2CO1)CN(C(=O)NCc1ccco1)CC3,-3%,0%[13.5 µM],1%,-3%[7.66 µM],4%[9.22 µM]
COc1ccccc1CNC(=O)Nc1cccs1,22µM*,?,16%[38.3 µM],19%,7%
Cc1ccc(C)c(NC(=S)NNC(=O)c2csc(C(C)C)c2)c1,-10%,13µM*,2%,1%,?
CSC1=NC2(CCN(C(=O)NC3CCCCC3)CC2)N=C1c1ccc(C)c(C)c1,·,·,·,·,6%[46 µM]
COc1ccc(N2C(=O)CC(Sc3nc4ccccc4s3)C2=O)cc1OC (stereo not drawn),·,3.5µM*,13%,-3%,?
CC(=O)CSc1nc2cc3c(cc2cc1C#N)OCCO3,·,?,-27%,4.5µM*,?
COc1ccc(/C=C/C(=O)N2CCCc3ccccc32)cc1,11µM*,?,9%,-5%,?
COc1ccc(Cl)cc1-c1nc(SCC(=O)NCCN2C(=O)CSC2=O)n[nH]1,-13%,1%,-1%,0%,2%
O=C(c1cccc([N+](=O)[O-])c1)N1CCOCC1,-2%,5%,-6%,-3%,-13%
COc1cc(/C=C2/C(=O)c3cccc([N+](=O)[O-])c3C2=O)c(Br)cc1O,1.4µM*,8.9µM*,24%,11µM*,?
CCOC(=O)CCN1C(=O)[C@H]2[C@H]3[C@H](O)[C@H](O)C/C(=N/OC/C=C(\C)CCC=C(C)C)[C@@H]3CC[C@@H]2C1=O,·,7%[13.5 µM],·,·,·
CC1(C)Cc2nc3sc4c(=O)[nH]cnc4c3cc2CS1,?,14µM*,14%[38.3 µM],4%,-4%
O=C1C2C3C=CC(C3)C2C(=O)N1CCCCCCN1C(=O)C2C3C=CC(C3)C2C1=O (stereo not drawn),·,8%,-9%,11µM*,·
CC1CCN(C(=O)c2ccc(COc3ccccc3Cl)o2)CC1,16µM*,?,19%[38.3 µM],-3%,-2%
O=C(NCCNc1ccc([N+](=O)[O-])cc1C(F)(F)F)c1cccc(F)c1,-7%,?,6%,3%,-10%
CC(C)C(=O)N1CCN(c2ccccc2NC(=O)c2cc([N+](=O)[O-])ccc2N2CCOCC2)CC1,·,7%,8%,2%,·
CCOC(=O)c1sc2nc(C)nc(SCC(=O)NC(C)CCc3ccccc3)c2c1C (stereo not drawn),-4%,6%,10µM*,7%,2%
CCOc1ccc2nc(SCC(=O)N(C)C)[nH]c2c1,-24%,?,-5%[38.3 µM],0%,5%
N#Cc1cc2c(nc1SC1CC(=O)N(c3ccccc3)C1=O)CCC2 (stereo not drawn),0%,-14%,-4%,-5%,7%
O=C(O)c1ccc(N/N=C/c2ccc3c(c2)OCO3)cc1,·,-6%,19%,4µM*,?
